Source: PubChem BioAssay (NCI)
The panel holds about 83,000 compounds, 20% with a hit somewhere; the sample as a whole holds those more often.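 The endpoint reported here, percent growth, reads 100 for growth as untreated, 0 for no net growth and -100 for all cells dead.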 Values without a mark were called inactive. Calls of active or inactive are those of the source.

tested on: SK-MEL-2 melanoma; assay: NCI-60 one-dose screen, 48 h (100 = growth as untreated, 0 = no growth, -100 = all killed); details: 10 µM unless noted
Protocol: Growth inhibition of the SK-MEL-2 human tumor cell line is measured as a screen for anti-cancer activity. Cells are grown in 96 well plates and exposed to the test compound for 48 hours. Compounds are tested at a single concentration, which is 10^-5 M for most compounds. The reported endpoint is percent growth (GI% or GIPRCNT), where numbers from 0 - 100% represent growth inhibition, and numbers from -100% - 0 represent cell death. For example, a value of 40 represents 60% growth inhibition. A value of 0 means no net growth occurred over the course of the experiment. A value of -40 indicates 40% of cells at the beginning of the experiment died by the end of the experiment. A value of -100 means all cells are dead at the end of the experiment.
NCI-60 Human Tumor Cell Lines Screen was performed using the standard one-dose NCI protocol, which is described in more detail at https://dtp.cancer.gov/discovery_development/nci-60/default.htm.
Compounds with GIPRCNT values below 10 were considered active. Activity score was based on GIPRCNT using the following formula: […]
Score is 0 for GIPRCNT values of 100 or above, 50 for GIPRCNT values of 0, and 100 for GIPRCNT values of -100.

In the case of `CN1CCN(Cc2ccc(NC(=O)c3cncc(C#Cc4cncc5nccnc45)c3)cc2C(F)(F)F)CC1`, the growth is reported as -13.2% (active).
In the case of `CC(=O)C1=C(O)C=C2Oc3c(C(=O)/C=C/c4cc(C(F)(F)F)cc(C(F)(F)F)c4)c(O)c(C)c(O)c3[C@]2(C)C1=O`, the growth is reported as -49.7% (active).
`Nc1ccc(Nc2nccc(-c3ccc4ccccc4c3)n2)cc1` was tested, and the growth was 5.47% (active).
With `CN1CCN(c2ccc3nc(-c4ccc5nc(-c6ccc(OCCC(C)(C)C)cc6)[nH]c5c4)[nH]c3c2)CC1` the growth was 5.57% (active).

Compared with `O=C1C=CC(=O)c2c1nc1n2CCCC1`, `c1ccc(-c2nc(N3CCOCC3)c3c4c(sc3n2)CCCCC4)nc1` is lower in growth: 70.6% for the first, 61.7% for the second.

First: O=c1ccc2cc3ccccc3cc2[nH]1
Second: O=C(/C=C/c1ccc(Cl)cc1)/C=C/c1cc2ccccc2[nH]c1=O
The growth of the first is lower: 97.5% for the first, 98.2% for the second.

Going from `CSc1ccc(N=C=C(c2ccccc2)c2ccccc2)cc1` to `COc1ccccc1/C=C(/C(=O)c1ccccc1)c1ccccc1`, the growth rises from 93.5% to 94.5%.

Compared with `CCCCCC(=O)N(CCCC)CCCC`, `CCCCCCCCCCCCN1CCCC(C)C1` (stereo not given) is lower in growth: 124% for the first, 89.6% for the second.

Compared with `CCCCCC(=O)Oc1ccc(/C(=C(\C)c2ccccc2)c2ccc(OCCN(CC)CC)cc2)cc1`, `COc1ccc2[nH]c(=O)c(/C=C/C(=O)c3ccc(Nc4nccc(-c5ccc6ccccc6c5)n4)cc3)cc2c1` is higher in growth: 87.6% for the first, 102% for the second.

Going from `OCCNCCNc1c2ccccc2nc2ccccc12` to `Cc1ccc2c(c1)C(=O)c1c-2c(OCCCN(C)C)nc2ccccc12`, the growth falls from 68.5% to 44.7%.

Compared with `CCOC(=O)c1cnc2ccc(OC)cc2c1Nc1cccc(S(=O)(=O)NC)c1`, `CCOC(=O)c1cnc2ccc(Br)cc2c1Nc1cccc(S(=O)(=O)NC)c1` is higher in growth: 102% for the first, 111% for the second.

First: COC(=O)C12C3C(=O)N(c4ccc(OC)cc4)C(=O)C3C(c3cn(-c4ccccc4)nc3C)N1[C@H](c1cn(-c3ccccc3)nc1C)[C@@H]1C(=O)N(c3ccc(OC)cc3)C(=O)[C@@H]12 (stereo not given in full)
Second: O=S(=O)(NCCCNc1cc(-c2cn(-c3ccccc3)nc2-c2ccccc2)ccn1)c1ccc(C(F)(F)F)cc1
The growth of the first is higher: 107% for the first, 79% for the second.

Going from `C=C1CC[C@@H]2[C@](C)(COC(C)=O)[C@H](OC(C)=O)CC[C@@]2(C)[C@@H]1CC(NCc1ccc(F)cc1)C1=CCOC1=O` (stereo not given in full) to `CC(C)[C@@H]1CC[C@]2(C(=O)NCCCCN=C(N)N)CC[C@]3(C)[C@H](CC[C@@H]4[C@@]5(C)CCC(=O)C(C)(C)[C@@H]5CC[C@]43C)[C@@H]12`, the growth rises from 73.2% to 83.3%.

First: CCCCCCCCCCCCCC1=NCCN1CCO
Second: CN(C)CCOc1ccc(-c2nc3ccc(-c4nc5ccc(N6CCN(C)CC6)cc5[nH]4)cc3[nH]2)cc1
The growth of the first is higher: 114% for the first, 25.7% for the second.

First: NC1=CC(=O)C(=O)c2ccccc21
Second: O=C(O)c1ccc2c(c1Sc1ccccc1)C(=O)c1ccccc1C2=O
The growth of the first is lower: 75.1% for the first, 90.5% for the second.

First: Nc1c(C(=O)Nc2cccc3c2OCCO3)sc2nc3c(cc12)CN(Cc1ccccc1)CC3
Second: O=[N+]([O-])c1cccc(C2CC(c3ccccc3)=Nc3ccccc3S2)c1 (stereo not given)
The growth of the first is lower: 56.2% for the first, 95.4% for the second.

Compared with `O=C(NCc1cccc(C(F)(F)F)c1)[C@H](CCC(=O)N1CCN(C2CCCCC2)CC1)N1C(=O)[C@@H](N2C(=O)OC[C@@H]2c2ccccc2)[C@H]1/C(Cl)=C/c1ccccc1`, `COc1ccc(CN(c2ccc(C)cc2)C2OC(=O)c3ccccc32)cc1OC` (stereo not given) is higher in growth: 34.8% for the first, 95.3% for the second.

Going from `N#Cc1ccc(NC(=O)Nc2ccc(Cc3ccc(NC(=O)Nc4ccc(C#N)cc4)cc3)cc2)cc1` to `COc1ccc(S(=O)(=O)NCCNc2nccc(-c3c(-c4cccc(N)c4)nc4sccn34)n2)cc1`, the growth rises from 12.8% to 108%.

Compared with `COc1cc(-c2c3sc(=O)[nH]c3nc3c2c(=O)[nH]n3C(C)C)cc2c1OCO2`, `O=C1c2cc3c(cc2-c2c1c1cc(Cl)c(Cl)cc1c(=O)n2CCCn1ccnc1)OCO3` is lower in growth: 101% for the first, 22.7% for the second.

Going from `COc1cc2cc(COc3nccc(-c4ccc(Cl)cc4)n3)c(=O)[nH]c2cc1OC` to `COc1ccc(-c2nc(Nc3cc(C)[nH]n3)c3ccccc3n2)cc1`, the growth falls from 96.7% to 59.7%.

Compared with `CCNS(=O)(=O)c1ncnc2nc[nH]c12`, `Clc1cccc(Nc2nc(Nc3cnc4ccccc4c3)c3[nH]cnc3n2)c1` is lower in growth: 109% for the first, 81.1% for the second.

Compared with `c1ccc2sc(SCCCn3ccnc3)nc2c1`, `COc1ccc(C(=O)/C=C/c2c[n+](=O)c3ccc(F)cc3n2[O-])cc1` is higher in growth: 68.7% for the first, 112% for the second.
